Sm TGR block: S. mansoni TGR enzyme inhibition; purified TGR, DTNB reduction, TNB absorbance 405 nm; Potency, µM (highest dose often 114 µM), actives largely listed as inhibitors; 360,000 compounds, 3% hits; AID 485364; also: nearly all actives have a fitted effect of over 60% in size
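Kinetic colorimetric format: TGR-catalysed, NADPH-driven DTNB reduction monitored via TNB absorbance. Enzyme dispensed at 20 nM; compound exposure 15 min at room temperature before reaction start.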
NS1 inh: inhibitors of influenza NS1 protein function; Potency, µM (highest dose often 46.1 µM); 270,000 compounds, 0.4% hits; AID 2326; calls by dose curve; also: actives are rising curves; nearly all actives have a fitted effect of over 50% in size
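Recovery from NS1-induced slow growth read by OD600 in budding yeast switched to galactose assay medium (pH 6.0, -URA) at 1:100 dilution. Compound 23 nl per well; the matching strain lacking NS1 serves as control.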
LmPK inhibitor: blocks Leishmania mexicana pyruvate kinase activity. AID 1721. Potency, µM (top dose mostly 57.5 µM), most hits filed as inhibitors. Q27686. purified LmPK, Kinase-Glo ATP luminescence, 1 h. 290,000 compounds, 0.37% hits
Target sequence (Q27686 whole entry, looked up): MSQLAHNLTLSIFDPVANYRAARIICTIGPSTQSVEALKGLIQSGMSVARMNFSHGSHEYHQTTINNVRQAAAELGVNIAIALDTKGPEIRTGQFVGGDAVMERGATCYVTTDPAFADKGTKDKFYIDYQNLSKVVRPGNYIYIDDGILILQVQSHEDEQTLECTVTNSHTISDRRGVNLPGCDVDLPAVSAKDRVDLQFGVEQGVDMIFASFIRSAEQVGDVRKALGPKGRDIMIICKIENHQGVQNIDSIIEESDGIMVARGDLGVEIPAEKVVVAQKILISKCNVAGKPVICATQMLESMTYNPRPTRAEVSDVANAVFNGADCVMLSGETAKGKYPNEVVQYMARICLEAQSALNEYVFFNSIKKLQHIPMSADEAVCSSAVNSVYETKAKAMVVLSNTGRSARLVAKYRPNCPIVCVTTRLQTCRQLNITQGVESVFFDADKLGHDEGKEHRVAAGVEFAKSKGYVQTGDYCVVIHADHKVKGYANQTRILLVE
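Screened at intermediate enzyme activity to detect both inhibitors and activators: LmPK at 0.1 nM, with a 0.5 nM enzyme column as activation reference. PEP 0.5 mM, ADP 0.1 mM; ATP detected by luminescence after 1 h.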
RE007 growth inh: less growth of the S. pombe RE007 Vpr strain | S. pombe RE007 Vpr strain, BacTiter-Glo ATP luminescence, 24 h | Potency, µM (doses to about 92.2 µM), most hits filed as inhibitors | 360,000 compounds, 0.21% hits; active = well fitted falling curve with a large enough effect; inconclusive = small, poorly fitted or top-dose-only effect; inactive = no such curve, though single readings can be large or run the other way; also: nearly all actives have a fitted effect of over 50% in size
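Fission yeast strain RE007, carrying one chromosomally integrated HIV-1 vpr copy, was seeded at OD 0.01 in PMG+AL medium with 23 nL pinned compound. After 24 h at 30 °C and 99% humidity, viability was read by BacTiter-Glo luminescence.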
TbPYK inhibitor: inhibitors of Trypanosoma brucei pyruvate kinase. TbPYK enzyme, Kinase-Glo Plus ATP luminescence, 45 min. Potency, µM (series often up to 76.8 µM), most hits filed as inhibitors. 410,000 compounds, 0.12% hits. AID 624173; also: nearly all actives have a fitted effect of over 50% in size
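In this concentration-response screen, enzyme-free wells defined baseline while DMSO plates tracked drift. Each reaction combined TbPYK, substrate, compound and 130 uM ADP for 45 min at room temperature. Kinase-Glo Plus luminescence gave the signal.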
SARS PLP yeast: blocks SARS-CoV papain-like protease in a yeast assay. S. cerevisiae expressing SARS-CoV PLpro, growth rescue. Potency, µM (top dose mostly 32.9 µM), actives largely listed as activators. 330,000 compounds, 0.19% hits; calls by dose curve; also: nearly all actives have a fitted effect of over 55% in size
NS1 inh valid: validation of influenza NS1 protein function inhibitors; shares compounds with NS1 inh; influenza NS1 function cell assay, 15-point titration; activity change, negative = inhibition, % at 32.9 µM; 1,400 tested, under 10 active; calls by dose curve
PR8 titer: reduces influenza A/PR/8/34 replication in MDCK cells; 95 compounds, 30% hits; virus titer (log TCID50), log10 TCID50 at 5 µM; shares compounds with NS1 inh; AID 504647; MDCK infected influenza A/PR/8/34, virus titer TCID50; hits give low values; call rule not given here
Each line names hits and unclear results; the compound was inactive in the other large screens (follow-up assays come after a bar, where shown). An excerpt weighted towards active compounds, which were near 3.3% of everything screened. Unless noted, calls follow the shape of the dose curve; as a rule, active = well fitted curve in the direction sought with a large enough effect; inconclusive = small, poorly fitted or top-dose-only effect, or another doubt; inactive = no such curve, though single readings can be large; an effect the other way counts as inactive or inconclusive.

COc1ccc(C(=O)NCc2nc(-c3cccc(C)c3)no2)cc1OC	none (no result: NS1 inh, LmPK inhibitor, RE007 growth inh, SARS PLP yeast)
O=C(CN1CCOCC1)NN=Cc1ccc([N+](=O)[O-])o1	none (no result: Sm TGR block, NS1 inh, LmPK inhibitor, SARS PLP yeast)
Cc1ccc(C2=NN(CC(=O)NCCc3ccc(Cl)cc3)C(=O)CC2)cc1	none (no result: NS1 inh, LmPK inhibitor, RE007 growth inh, SARS PLP yeast)
Cc1ccc(-c2nc3ncccn3c2Nc2ccc3c(c2)OCO3)o1	Sm TGR block inconclusive
CCC1S/C(=N/N=C/c2ccco2)N(Cc2ccc(F)cc2)C1=O (configuration not stated)	Sm TGR block inconclusive
Cc1ccc(-c2ccc(CCC(=O)O)n2CC(=O)O)cc1	Sm TGR block 18µM, NS1 inh 11µM | NS1 inh valid inactive
Cc1c(Nc2nc3ccccc3nc2NS(=O)(=O)c2cccc(Cl)c2)c(=O)n(-c2ccccc2)n1C	NS1 inh 8.9µM | NS1 inh valid inactive
COc1cc(C=C2C(=O)OC(c3ccccc3)OC2=O)cc(Br)c1O (configuration not stated)	none (no result: NS1 inh)
COc1cc(NS(=O)(=O)c2ccc(NC(=O)COc3ccccc3Cl)cc2)nc(OC)n1	NS1 inh 14µM | NS1 inh valid inactive
CCOC(=O)c1nc2cc3n(c(C)c-2c1C)C(C)C(C)=C3C (configuration not stated)	none
Cn1c(SCC(=O)NNC(=S)Nc2ccccc2)nnc1-c1ccncc1	NS1 inh 3.2µM (no result: RE007 growth inh, TbPYK inhibitor) | NS1 inh valid inactive
N#Cc1ccc2c(c1)C[C@]1(c3ccsc3)Oc3c(c(=O)oc4ccc(F)cc34)C2O1	Sm TGR block inconclusive (no result: RE007 growth inh, TbPYK inhibitor)
O=C1ON=C(c2ccccc2)/C1=C/c1ccccc1	Sm TGR block inconclusive, TbPYK inhibitor inconclusive
CCCCCCn1c(COc2ccccc2F)nnc1SCC(=O)c1c(N)n(C)c(=O)n(C)c1=O	NS1 inh inconclusive (no result: RE007 growth inh, TbPYK inhibitor) | NS1 inh valid inactive
CO[C@H]1/C=C\C=C(\C)C(=O)NC2=CC(=O)C(NCCN(C)C)=C(C[C@@H](C)C[C@H](OC)[C@H](O)[C@@H](C)/C=C(/C)[C@@H]1OC(N)=O)C2=O	none (no result: Sm TGR block, NS1 inh, LmPK inhibitor, RE007 growth inh, SARS PLP yeast)
Cc1ccc(/C=C2\SC(N3CCN(C(c4ccccc4)c4ccccc4)CC3)=NC2=O)o1	Sm TGR block 35µM, NS1 inh 11µM | NS1 inh valid inconclusive
O=C(NCCc1ccccc1)c1cnc2sc(N3CCCCC3)nn2c1=O	none (no result: NS1 inh, LmPK inhibitor, RE007 growth inh, SARS PLP yeast)
O=[N+]([O-])c1cc2cccnc2c2ncccc12	none
O=C1NC(=Nc2ccccc2)S/C1=C\C=C\c1ccco1	Sm TGR block 11µM, NS1 inh 4.5µM | NS1 inh valid inconclusive
O=C(C[n+]1cc(Br)cc2ccccc21)c1ccc(Br)cc1	NS1 inh inconclusive
COc1ccc(S(=O)(=O)NCCC(C)C)cc1OC	NS1 inh inconclusive
COc1ccccc1N1CCN(C(=O)C(CCSC)NS(=O)(=O)c2ccc3c(c2)oc(=O)n3C)CC1 (configuration not stated)	none (no result: NS1 inh, LmPK inhibitor, RE007 growth inh, SARS PLP yeast)
Cc1ccc(C(c2sc3nc(-c4ccco4)nn3c2O)N2CCC3(CC2)OCCO3)cc1 (configuration not stated)	none (no result: NS1 inh, LmPK inhibitor, RE007 growth inh, SARS PLP yeast)
NNC(=O)CN1C(c2ccccc2Br)=Nc2ccc(Br)cc2C1c1ccccc1 (configuration not stated)	NS1 inh 4.5µM | NS1 inh valid inactive | PR8 titer inactive
Cc1ccc(/C=N/NC(=O)CN(Cc2ccccc2)S(=O)(=O)c2ccc3c(c2)OCCO3)cc1	NS1 inh 13µM | NS1 inh valid inactive | PR8 titer inactive
COCCn1c(C)cc(/C=C2/NC(=O)N(c3ccc(Cl)cc3)C2=O)c1C	NS1 inh inconclusive | NS1 inh valid inactive
COc1ccc(OC)c(C2CC(=O)Nc3c2c(=O)n(C)c2ncnn32)c1 (configuration not stated)	none (no result: NS1 inh, LmPK inhibitor, RE007 growth inh, SARS PLP yeast)

Compound activity deposited in PubChem BioAssay by National Center for Advancing Translational Sciences (NCATS).
